Data on ten compounds can be found in ChEMBL document CHEMBL2218924, “A broad activity screen in support of a chemogenomic map for kinase signalling research and drug discovery” (Biochem J, 2013).

Usually residual activity stands for the signal under treatment as a percentage of the control signal.

Experiment [1] addresses T1, Serine/threonine-protein kinase haspin (Homo sapiens) (UniProt Q8TF76).
T1 sequence (whole entry): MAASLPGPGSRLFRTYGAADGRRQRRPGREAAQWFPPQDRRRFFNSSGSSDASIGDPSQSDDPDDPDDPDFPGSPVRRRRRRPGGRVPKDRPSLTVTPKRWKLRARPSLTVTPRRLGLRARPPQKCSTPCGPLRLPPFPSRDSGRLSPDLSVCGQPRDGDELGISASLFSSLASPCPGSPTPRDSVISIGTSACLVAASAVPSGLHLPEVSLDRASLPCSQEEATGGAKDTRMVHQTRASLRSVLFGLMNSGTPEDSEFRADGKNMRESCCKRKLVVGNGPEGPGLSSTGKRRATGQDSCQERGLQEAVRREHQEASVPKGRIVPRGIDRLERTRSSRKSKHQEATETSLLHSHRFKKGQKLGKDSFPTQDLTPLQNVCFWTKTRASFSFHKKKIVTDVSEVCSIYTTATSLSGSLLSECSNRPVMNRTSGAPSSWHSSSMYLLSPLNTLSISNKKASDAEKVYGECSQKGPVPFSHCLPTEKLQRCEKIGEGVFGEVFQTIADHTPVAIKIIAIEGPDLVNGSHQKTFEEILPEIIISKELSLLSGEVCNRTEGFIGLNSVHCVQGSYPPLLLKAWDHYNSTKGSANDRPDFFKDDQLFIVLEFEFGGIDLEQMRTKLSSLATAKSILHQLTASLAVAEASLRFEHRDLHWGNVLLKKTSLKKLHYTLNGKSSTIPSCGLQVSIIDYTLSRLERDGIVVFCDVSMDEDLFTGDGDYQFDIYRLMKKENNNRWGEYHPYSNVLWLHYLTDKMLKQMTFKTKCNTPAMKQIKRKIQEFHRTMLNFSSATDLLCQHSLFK
The following applies: at 1 µM.

Experiment [2] addresses T1, Serine/threonine-protein kinase haspin (Homo sapiens). Conditions: at 10 µM.
Experiment [3] has as its target Tyrosine-protein kinase HCK (Homo sapiens) (UniProt P08631). Conditions: at 1 µM.
Experiment [4] has the same target. Conditions: at 10 µM.
The target is the same in experiment [5]. The following applies: at 10 µM. The source holds these as a separate data set.
The target in experiment [6] is Protein kinase C eta type (Homo sapiens) (UniProt P24723). Conditions: at 10 µM.
Experiment [7] addresses Protein kinase C theta type (Homo sapiens) (UniProt Q04759). Conditions: at 1 µM.
For experiment [8] the target is unchanged. Conditions: at 10 µM.
In experiment [9] the target is T2, Serine/threonine-protein kinase D1 (Homo sapiens) (UniProt Q15139).
T2 sequence (whole entry): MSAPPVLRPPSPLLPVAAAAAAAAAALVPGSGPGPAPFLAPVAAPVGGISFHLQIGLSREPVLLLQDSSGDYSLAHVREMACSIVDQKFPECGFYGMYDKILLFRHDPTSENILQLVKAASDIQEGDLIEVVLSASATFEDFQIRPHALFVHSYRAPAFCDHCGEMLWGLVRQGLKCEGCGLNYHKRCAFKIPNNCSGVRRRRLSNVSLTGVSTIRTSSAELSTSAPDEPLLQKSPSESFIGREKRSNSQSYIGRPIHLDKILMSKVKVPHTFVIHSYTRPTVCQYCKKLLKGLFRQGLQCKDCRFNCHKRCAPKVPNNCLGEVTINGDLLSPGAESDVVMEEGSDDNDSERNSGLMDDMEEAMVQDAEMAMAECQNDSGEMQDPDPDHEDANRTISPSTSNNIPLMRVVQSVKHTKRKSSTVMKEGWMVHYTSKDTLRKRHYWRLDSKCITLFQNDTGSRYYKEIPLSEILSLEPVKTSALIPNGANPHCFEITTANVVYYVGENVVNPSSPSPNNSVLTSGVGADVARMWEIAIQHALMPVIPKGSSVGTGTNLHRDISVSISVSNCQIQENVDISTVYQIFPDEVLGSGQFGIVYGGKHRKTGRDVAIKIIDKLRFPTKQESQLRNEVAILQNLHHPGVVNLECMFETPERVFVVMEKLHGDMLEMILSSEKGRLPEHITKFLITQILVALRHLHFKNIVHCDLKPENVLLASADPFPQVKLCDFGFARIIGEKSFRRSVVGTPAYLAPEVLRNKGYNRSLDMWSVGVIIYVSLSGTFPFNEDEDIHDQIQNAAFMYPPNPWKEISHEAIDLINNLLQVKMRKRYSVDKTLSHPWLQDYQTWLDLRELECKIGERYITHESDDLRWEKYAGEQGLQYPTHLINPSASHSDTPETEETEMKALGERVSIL
The following applies: at 1 µM.

Experiment [10] has as its target T2, Serine/threonine-protein kinase D1 (Homo sapiens). The following applies: at 10 µM.
Experiment [11] has as its target Insulin-like growth factor 1 receptor (Homo sapiens) (UniProt P08069). The following applies: at 1 µM.
Experiment [12] shares this target. The following applies: at 10 µM.
Experiment [13] concerns the target Tyrosine-protein kinase HCK (Homo sapiens) (UniProt P08631). Conditions: at 1 µM. This is another data set of the same source.
Experiment [14] addresses Protein kinase C eta type (Homo sapiens) (UniProt P24723). Conditions: at 1 µM.
Experiment [15] has as its target T3, Protein kinase C iota type (Homo sapiens) (UniProt P41743).
T3 sequence (whole entry): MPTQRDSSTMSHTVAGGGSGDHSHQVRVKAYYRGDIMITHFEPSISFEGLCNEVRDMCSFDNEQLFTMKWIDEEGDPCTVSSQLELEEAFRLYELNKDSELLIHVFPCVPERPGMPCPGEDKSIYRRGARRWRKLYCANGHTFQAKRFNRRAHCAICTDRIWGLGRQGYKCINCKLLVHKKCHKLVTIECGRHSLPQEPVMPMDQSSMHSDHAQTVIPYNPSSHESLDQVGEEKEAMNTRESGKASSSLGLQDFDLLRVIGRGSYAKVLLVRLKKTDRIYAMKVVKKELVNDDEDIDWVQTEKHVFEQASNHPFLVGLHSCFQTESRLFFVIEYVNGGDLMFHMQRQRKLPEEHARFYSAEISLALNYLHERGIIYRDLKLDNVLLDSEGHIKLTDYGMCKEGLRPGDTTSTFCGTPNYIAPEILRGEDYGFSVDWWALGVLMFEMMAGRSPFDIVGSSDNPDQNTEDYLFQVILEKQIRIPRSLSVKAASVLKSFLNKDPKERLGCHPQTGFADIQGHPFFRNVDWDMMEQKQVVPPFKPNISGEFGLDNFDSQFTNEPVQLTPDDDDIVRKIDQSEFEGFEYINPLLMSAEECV
The following applies: at 10 µM.

The target of experiment [16] is T4, Serine/threonine-protein kinase D2 (Homo sapiens) (UniProt Q9BZL6).
T4 sequence (whole entry): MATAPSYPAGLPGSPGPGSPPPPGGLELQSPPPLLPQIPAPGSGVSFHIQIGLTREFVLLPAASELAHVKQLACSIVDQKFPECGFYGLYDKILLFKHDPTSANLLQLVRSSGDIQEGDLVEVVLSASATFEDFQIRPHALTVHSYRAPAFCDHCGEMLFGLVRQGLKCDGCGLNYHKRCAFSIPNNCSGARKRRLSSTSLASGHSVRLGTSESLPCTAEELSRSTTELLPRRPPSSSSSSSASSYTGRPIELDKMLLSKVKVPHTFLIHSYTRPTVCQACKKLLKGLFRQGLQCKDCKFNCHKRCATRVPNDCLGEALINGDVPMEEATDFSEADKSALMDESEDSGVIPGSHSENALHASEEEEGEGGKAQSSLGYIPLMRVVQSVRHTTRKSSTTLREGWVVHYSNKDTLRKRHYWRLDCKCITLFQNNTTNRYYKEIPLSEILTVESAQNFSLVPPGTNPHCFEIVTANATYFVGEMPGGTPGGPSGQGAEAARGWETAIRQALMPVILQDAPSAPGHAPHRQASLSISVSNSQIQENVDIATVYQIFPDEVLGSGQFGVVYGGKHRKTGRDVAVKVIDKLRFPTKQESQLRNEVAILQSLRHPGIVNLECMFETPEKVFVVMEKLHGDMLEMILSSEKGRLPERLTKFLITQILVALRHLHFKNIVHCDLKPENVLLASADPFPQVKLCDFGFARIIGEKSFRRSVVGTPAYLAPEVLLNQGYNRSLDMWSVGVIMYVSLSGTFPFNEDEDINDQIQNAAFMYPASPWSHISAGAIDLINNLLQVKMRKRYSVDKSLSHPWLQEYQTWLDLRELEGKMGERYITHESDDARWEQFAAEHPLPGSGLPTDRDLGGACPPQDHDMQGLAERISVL
Conditions: at 1 µM.

For experiment [17], the target named is T4, Serine/threonine-protein kinase D2 (Homo sapiens). Conditions: at 10 µM.

Chain of Tyrosine-protein kinase HCK (Homo sapiens) (P08631 2-526 limits assumed): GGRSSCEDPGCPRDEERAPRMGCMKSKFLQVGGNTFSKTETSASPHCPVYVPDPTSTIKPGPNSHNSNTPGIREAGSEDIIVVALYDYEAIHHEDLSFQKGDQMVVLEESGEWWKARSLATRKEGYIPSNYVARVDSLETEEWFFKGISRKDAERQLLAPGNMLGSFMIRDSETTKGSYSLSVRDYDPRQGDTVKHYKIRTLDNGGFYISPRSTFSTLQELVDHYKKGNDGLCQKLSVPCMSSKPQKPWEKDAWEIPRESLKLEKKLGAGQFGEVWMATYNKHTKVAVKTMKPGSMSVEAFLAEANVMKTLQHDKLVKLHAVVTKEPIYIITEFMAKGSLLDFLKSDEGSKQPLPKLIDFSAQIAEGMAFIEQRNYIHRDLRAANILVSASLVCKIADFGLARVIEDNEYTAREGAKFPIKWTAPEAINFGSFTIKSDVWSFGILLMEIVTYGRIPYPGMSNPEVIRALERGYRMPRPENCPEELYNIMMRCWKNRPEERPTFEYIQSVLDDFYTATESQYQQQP
Chain of Protein kinase C eta type (Homo sapiens) (P24723 whole entry): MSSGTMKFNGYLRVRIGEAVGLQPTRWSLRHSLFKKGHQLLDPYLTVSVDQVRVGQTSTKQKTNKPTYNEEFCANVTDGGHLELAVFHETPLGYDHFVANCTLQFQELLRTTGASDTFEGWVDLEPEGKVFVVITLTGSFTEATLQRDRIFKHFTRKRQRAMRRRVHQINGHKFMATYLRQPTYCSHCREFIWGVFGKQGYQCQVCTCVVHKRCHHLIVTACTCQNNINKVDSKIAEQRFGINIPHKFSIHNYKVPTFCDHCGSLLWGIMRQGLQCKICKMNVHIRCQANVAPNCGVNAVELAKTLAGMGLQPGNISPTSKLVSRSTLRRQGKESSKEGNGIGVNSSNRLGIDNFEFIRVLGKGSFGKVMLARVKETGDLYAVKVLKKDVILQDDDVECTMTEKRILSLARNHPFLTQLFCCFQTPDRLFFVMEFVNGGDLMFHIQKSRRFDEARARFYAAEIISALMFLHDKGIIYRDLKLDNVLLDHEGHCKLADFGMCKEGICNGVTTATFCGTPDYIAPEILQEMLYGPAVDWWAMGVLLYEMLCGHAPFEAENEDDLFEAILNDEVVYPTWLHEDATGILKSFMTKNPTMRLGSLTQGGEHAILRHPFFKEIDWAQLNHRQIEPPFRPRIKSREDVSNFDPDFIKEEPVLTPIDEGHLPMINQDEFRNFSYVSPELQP
Chain of Insulin-like growth factor 1 receptor (Homo sapiens) (P08069 31-736 limits assumed): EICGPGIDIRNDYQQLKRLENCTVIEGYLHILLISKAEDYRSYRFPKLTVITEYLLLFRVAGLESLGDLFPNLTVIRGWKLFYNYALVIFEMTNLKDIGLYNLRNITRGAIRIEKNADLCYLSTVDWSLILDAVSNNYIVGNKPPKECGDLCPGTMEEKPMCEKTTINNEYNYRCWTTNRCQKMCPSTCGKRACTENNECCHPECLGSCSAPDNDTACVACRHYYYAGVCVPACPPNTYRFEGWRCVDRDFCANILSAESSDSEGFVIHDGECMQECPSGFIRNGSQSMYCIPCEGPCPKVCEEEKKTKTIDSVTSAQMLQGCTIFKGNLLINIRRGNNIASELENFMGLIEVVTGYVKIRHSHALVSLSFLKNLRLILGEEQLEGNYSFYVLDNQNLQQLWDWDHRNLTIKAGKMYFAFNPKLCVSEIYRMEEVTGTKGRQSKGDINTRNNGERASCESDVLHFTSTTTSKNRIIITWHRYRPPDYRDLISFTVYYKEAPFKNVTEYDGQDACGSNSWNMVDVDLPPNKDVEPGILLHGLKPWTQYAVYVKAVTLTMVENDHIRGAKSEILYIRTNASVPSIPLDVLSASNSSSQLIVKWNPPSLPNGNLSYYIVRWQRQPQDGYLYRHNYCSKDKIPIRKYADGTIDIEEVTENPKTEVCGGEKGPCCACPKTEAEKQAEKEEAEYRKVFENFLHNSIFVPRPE
Chain of Insulin-like growth factor 1 receptor (Homo sapiens) (P08069 741-1367 limits assumed): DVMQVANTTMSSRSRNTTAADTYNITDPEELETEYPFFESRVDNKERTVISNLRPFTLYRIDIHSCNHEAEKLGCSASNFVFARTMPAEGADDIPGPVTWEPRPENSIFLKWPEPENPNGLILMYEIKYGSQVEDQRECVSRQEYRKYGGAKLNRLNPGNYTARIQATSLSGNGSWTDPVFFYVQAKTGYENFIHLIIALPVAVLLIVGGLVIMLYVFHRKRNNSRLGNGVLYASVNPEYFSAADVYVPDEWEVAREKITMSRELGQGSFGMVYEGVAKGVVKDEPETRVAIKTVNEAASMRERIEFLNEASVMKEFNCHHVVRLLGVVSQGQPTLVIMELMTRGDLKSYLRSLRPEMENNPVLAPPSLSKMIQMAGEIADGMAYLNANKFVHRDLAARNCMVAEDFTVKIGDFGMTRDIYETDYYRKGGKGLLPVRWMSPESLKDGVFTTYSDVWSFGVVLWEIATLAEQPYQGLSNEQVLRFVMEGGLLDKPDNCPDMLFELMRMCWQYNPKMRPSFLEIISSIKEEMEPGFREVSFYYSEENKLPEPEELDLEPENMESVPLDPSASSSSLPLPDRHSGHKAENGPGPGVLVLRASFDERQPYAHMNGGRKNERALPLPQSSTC
Chain of Protein kinase C theta type (Homo sapiens) (Q04759 whole entry, looked up): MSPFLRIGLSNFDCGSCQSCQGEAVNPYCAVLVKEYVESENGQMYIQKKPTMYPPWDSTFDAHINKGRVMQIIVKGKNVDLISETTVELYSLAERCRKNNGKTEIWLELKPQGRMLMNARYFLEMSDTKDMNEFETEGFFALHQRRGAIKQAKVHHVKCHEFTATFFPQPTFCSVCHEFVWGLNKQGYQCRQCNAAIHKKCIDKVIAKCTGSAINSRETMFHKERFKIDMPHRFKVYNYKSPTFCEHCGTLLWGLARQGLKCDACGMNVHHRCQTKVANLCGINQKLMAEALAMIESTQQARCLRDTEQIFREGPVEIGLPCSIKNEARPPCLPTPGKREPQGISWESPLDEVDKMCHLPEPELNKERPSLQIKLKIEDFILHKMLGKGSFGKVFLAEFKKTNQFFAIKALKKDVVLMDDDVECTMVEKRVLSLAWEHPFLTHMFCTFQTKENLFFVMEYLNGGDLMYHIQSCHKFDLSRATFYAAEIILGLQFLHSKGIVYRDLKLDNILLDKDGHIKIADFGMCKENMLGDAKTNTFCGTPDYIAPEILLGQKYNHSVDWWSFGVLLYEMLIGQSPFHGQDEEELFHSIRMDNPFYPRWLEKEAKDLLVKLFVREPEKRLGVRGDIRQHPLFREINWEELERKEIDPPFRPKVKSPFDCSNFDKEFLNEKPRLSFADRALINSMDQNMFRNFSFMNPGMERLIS

With `O=C1Nc2ccccc2/C1=C\c1c(Cl)[nH]c2ccccc12`, the residual activity in [1] was determined as 85%; in experiment [2], 61%; in experiment [3] it was 79%; in [4], 27%; in experiment [5], 87%; in experiment [6], 80%. Besides, the residual activity in experiment [7] was found to be 81%; in experiment [8] it was 71%; in experiment [9], 99%; in experiment [10], 65%.

Turning to `COc1ccc(COc2ccc(Cc3cnc(N)nc3N)cc2OC)cc1`, the residual activity in experiment [4] turned out to be 65%; in experiment [11], 128%; in [12], 133%; in experiment [9] it was 81%; in experiment [10], 77%.

In the case of `CCOC(=O)c1c(C)[nH]c(/C=C2\C(=O)Nc3ccccc32)c1C`, the residual activity was determined as 77% in experiment [3]; 74% in experiment [4]; 93% in [13]; 97% in experiment [5]; 119% in [11].

For the compound `CCCCc1c(-c2ccc(O)cc2)[nH]c2nccnc12`, the residual activity in experiment [1] came to 34%; in experiment [2], 12%; in experiment [3], 64%; in experiment [4], 23%; in experiment [13], 63%; in experiment [5] it was 64%. The residual activity is 131% in experiment [11]; 96% in experiment [14]; 77% in experiment [6]; 83% in [15]; 83% in experiment [9]; 59% in [10].

For `O=S(=O)(c1cccc2cnccc12)N1CCCNCC1`, the residual activity in [1] came to 60%; in experiment [2], 8%; in [14] it was 80%; in experiment [6] it was 26%; in [8] it was 67%; in experiment [9], 84%. Moreover, the residual activity came to 20% in experiment [10] and 100% in experiment [16].

For `CCOc1nc(NC(=O)Cc2cc(OC)ccc2OC)cc(N)c1C#N`, the residual activity in experiment [3] is 78%; in [4], 71%; in experiment [12], 130%; in experiment [10] it was 54%.

For the compound `CN([C@@H](Cc1ccc(OS(=O)(=O)c2cccc3cnccc23)cc1)C(=O)N1CCN(c2ccccc2)CC1)S(=O)(=O)c1cccc2cnccc12`, the residual activity in [2] was 57%; in [3] it was 86%; in experiment [4] it was 61%; in experiment [12], 182%; in experiment [14], 116%; in experiment [6], 100%. Besides, the residual activity in experiment [9] turned out to be 113%; in experiment [17], 79%.

With `COc1cc2nccc(Oc3ccc(NC(=O)Nc4cc(C)on4)c(Cl)c3)c2cc1OC`, the residual activity in experiment [3] was determined as 7%; in [4], 2%; in [13] it was 5%; in [5], 6%; in experiment [11] it was 135%; in experiment [14], 96%. Moreover, the residual activity in [6] worked out at 79%; in [7], 100%; in experiment [8] it was 98%.

Take `O=C(Nc1ccc(Cl)cc1)c1ccccc1NCc1ccncc1`: the residual activity amounted to 80% in experiment [3], 38% in [4] and 125% in experiment [11].

On to `Nc1n[nH]c2nc3ccccc3nc12`, for which the residual activity in experiment [1] came out at 96%; in experiment [2], 41%; in experiment [3], 75%; in experiment [4], 60%; in [5], 88%; in experiment [11] it was 121%. For the same compound, the residual activity was 132% in experiment [12]; 89% in experiment [14]; 68% in experiment [6]; 85% in experiment [8]; 83% in [9]; 69% in experiment [10]. In addition, the residual activity in experiment [17] was found to be 87%.
